A selection: hits, their analogues and other compounds. The true share with any hit is near 6.2%.
KB-3-1 tox – KB-3-1 parental cell cytotoxicity | KB-3-1 viability, CellTiter-Glo ATP luminescence, 72 h | Potency, µM (top dose mostly 46.1 µM), hits mostly cytotoxic | 400,000 tested, 1.4% active; note: % is set by controls: 0 for no effect and ±100 for the full control effect; nearly all actives have a fitted effect of over 60% in size
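Screening of KB-3-1 cells (DMEM, 10% FBS, phenol-red free) ran from lowest to highest compound concentration; after 72 h at 37 °C viability was read luminescently and curves fitted.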
HT1080 IDH1KD tx – kills HT-1080 cells with IDH1 knockdown; HT-1080 IDH1 knockdown viability, ATP luminescence, 48 h; Potency, µM (series often up to 46.1 µM), without a hit: at the highest dose activity, negative = toxicity, most hits filed as cytotoxic; 360,000 tested, 2% active; AID 686971;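 note: 0% = DMSO wells and -100% = cell-free medium wells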
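Cytotoxicity counter-line: IDH1KD HT-1080, 48 h, CellTiter-Glo. Curves classed by r2, magnitude and activity.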
HT1080NT lethal – kills 2HG-producing HT-1080-NT fibrosarcoma cells; HT-1080-NT fibrosarcoma viability, CellTiter-Glo ATP luminescence, 48 h; Potency, µM (highest dose often 46.1 µM), without a hit: at the top dose activity, negative = less viability, actives largely listed as cytotoxic; 360,000 tested, 1.6% active; AID 686970;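 note: NT is the 2HG producing partner of a matched IDH1 knockdown line; 0% = DMSO-treated cells and -100% = media-only wells without cells; nearly all actives have a fitted effect of over 55% in size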
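Fibrosarcoma NT cells, 750 per well in 5% FBS RPMI, were exposed to compound for 48 hours. Viability: CellTiter-Glo luminescence.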
ATXN2 expr inh – inhibitors of ATXN2 expression; 360,000 tested, 0.72% active; HEK-293 ATXN2-luciferase reporter, luminescence, 24 h; Potency, µM (titrated, usually from 57 µM), for the others: top-dose activity change, negative = inhibition, hits mostly inhibitors; note: % is set by controls: 0 for no effect and ±100 for the full control effect; nearly all actives have a fitted effect of over 55% in size
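qHTS (up to 57 uM final) was run with 24 h compound exposure of reporter cells at 37 °C. Each well was multiplexed: SteadyGlo luminescence measured ATXN2-luciferase expression after a fluorogenic Gly-Phe-AFC viability readout (25 uM final).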
KB-V1 MDR tox – KB-V1 MDR subline cytotoxicity. KB-V1 MDR cells viability, CellTiter-Glo, 72 h. Potency, µM (top dose mostly 46.1 µM), most hits filed as cytotoxic. 400,000 tested, 3.4% active; note: % is set by controls: 0 for no effect and ±100 for the full control effect; nearly all actives have a fitted effect of over 60% in size
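Compound-treated KB-V1 multidrug-resistant cells, 72 h, 37 degrees C; viability by CellTiter-Glo. Fitted qHTS curves give the values.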
S2 tox – reduces viability in counter-screen for ATXN expression inhibitors. Potency, µM (series often up to 56.7 µM), usual class: cytotoxic. S2 cells (HEK-293 line with an ATXN2-luciferase reporter) viability, CellTiter-Fluor protease fluorescence, 24 h. 400,000 tested, 0.49% active; note: nearly all actives have a fitted effect of over 40% in size
The depositor's hits bear a star; i = inactive; ? = inconclusive; nt = no result shown. Calls come from the whole dose curve; as a rule, active = well fitted curve in the direction sought with a large enough effect; inconclusive = small, poorly fitted or top-dose-only effect, or another doubt; inactive = no such curve, though single readings can be large; an effect the other way counts as inactive or inconclusive. Potency is the fitted concentration of half-maximal effect.

SMILES	KB-3-1 tox	HT1080 IDH1KD tx	HT1080NT lethal	ATXN2 expr inh	KB-V1 MDR tox	S2 tox
c1ccc2c(-c3nc4ccccc4[nH]3)cccc2c1	21µM*	18µM*	?	nt	4.6µM*	?
Cc1ccsc1/C=N\NC(=O)c1n[nH]c2c1CCC2	3.3µM*	7.3µM*	6.5µM*	?	4.6µM*	i
c1ccc(CNc2nc(N3CCN(Cc4ccccc4)CC3)nc3ccccc23)cc1	?	21µM*	?	?	23µM*	i
CCC(C)(C)n1nnnc1C(c1ccc(C)cc1)N(Cc1ccco1)Cc1cccs1 (stereo unspecified)	?	?	-12%	?	11µM*	i
Cc1cc(C(=O)N/N=C/c2ccc(-c3ccc([N+](=O)[O-])cc3Cl)o2)n[nH]1	i	1%	-2%	-16%	i	i
COc1ccc(-c2cc(OC(=O)c3cccc(C)c3)c3c(C)oc(C)c3c(=O)c2)cc1	i	nt	nt	0%	i	?
O=S(=O)(N=C1C=CC(=NS(=O)(=O)c2ccccc2)c2ccccc21)c1ccccc1	?	?	-15%	nt	i	i
CN(CC(=O)Nc1ccc(Cl)cc1F)S(=O)(=O)c1ccc2c(c1)n(C)c(=O)c(=O)n2C	i	nt	nt	7%	i	i
O=C(CSc1nnc(Cn2nnc3ccccc32)o1)N(Cc1ccc(F)cc1)c1ccccc1	5.2µM*	?	0.28µM*	-32%	?	i
CC(C)Cn1c(SCC(=O)N2CC(=O)Nc3ccccc32)nc2ccccc21	i	2%	10%	-3%	10µM*	i
Cc1ccc(S(=O)(=O)N2CCOCC2)cc1NC(=O)c1cc2c(s1)CCC2	i	2%	0%	-2%	i	?
CCOC(=O)C1=C(C)NC(C)=C(C(=O)OCCNC(=O)c2cccnc2)C1c1cccc([N+](=O)[O-])c1 (stereo unspecified)	i	-14%	-9%	1%	i	i
COc1ccc(N(C(C)C(=O)N2CCC(Cc3ccccc3)CC2)S(C)(=O)=O)cc1 (stereo unspecified)	?	-22%	-2%	-16%	3.7µM*	i
COCc1c(C(=O)N2CCN(C(C)C)CC2)cnn1-c1nccc(-c2cc(C)sc2C)n1	nt	nt	nt	nt	nt	i
Oc1c(C(c2ccccc2F)N2CCN(Cc3ccccc3)CC2)sc2nc(-c3ccco3)nn12 (stereo unspecified)	i	nt	nt	17%	i	i
CCCCCCCCCCCC[n+]1ccc(C)c2ccccc21	4.1µM*	nt	nt	nt	i	nt
CCOC(=O)c1sc(=S)n(C)c1NC(=O)c1ccc(OC)cc1	i	0%	1%	-2%	i	i
COC(=O)Nc1cccn(Cc2c(Cl)cccc2Cl)c1=O	i	-5%	2%	1%	i	i
O=C1NC[C@H](CCCCN2CCN(Cc3ccccc3)C(=O)C2=O)N(CCc2ccc(O)cc2)C1=O	i	8%	5%	-5%	i	i
O=C(NCc1cccc(Cl)c1)C1Cc2c(-c3ccccc3Oc3ccccc3)ccnc2O1 (stereo unspecified)	i	?	?	?	?	i
N#Cc1c(NC(=O)/C=C/C(=O)O)sc2c1CCN(Cc1ccccc1)C2	i	-7%	-2%	nt	i	nt
CCCCCCCCCC[n+]1ccc(/C=C/c2c[nH]c3ccccc23)cc1	5.2µM*	nt	nt	nt	?	nt
COC(=O)c1cc(NS(=O)(=O)c2cc(Br)cc3c2N(C(C)=O)CC3)cc(C(=O)OC)c1	i	nt	nt	-8%	i	i
CCCCNC(=O)CO/N=C(\C)c1cc2ccccc2o1	i	5%	5%	16%	16µM*	i
COc1cc2c(c(OC)c1OC)-c1ccc(NC(=O)c3ccc(F)cc3)c(=O)cc1[C@@H](NC(C)=O)CC2	?	?	?	nt	i	i

Bioassay records (PubChem BioAssay)
